# Screen size: about 69,000 compounds; about 8,600 (12%) showed an effect of 50% or more. Only a selection was taken, and strong results are over-represented in it overall.
# Tested on: Plasmodium berghei
# Assay: Screen against P. berghei liver stage (PbLuc), transformed with Luciferase, at 10uM
# Format: functional, HepG2
# Conditions: tested at 10 uM
row,Compound,INHIBITION
1,Cc1csc(N2CCN(C3CCc4ccccc4C3)CC2)n1 (stereo unspecified),53%
2,CCOn1c(SC(C)C)nc2ccccc2c1=O,56.3%
3,CN(C)CCCN(Cc1cnn(C)c1)Cc1ccco1,-9.35%
4,Cc1cn2c(=O)c(-c3ccnc(N4CCC[C@@H]4CO)n3)cnc2s1,4.08%
5,Cc1nc(CN2CCC3(CCCN(Cc4ccoc4)C3)C2=O)cs1 (stereo unspecified),-5.31%
6,N#Cc1cccc(CNCCC(=O)N2CCc3sccc3C2)c1,68.3%
7,COCCC1COC2(CCN(C(=O)c3cccnc3)CC2)C1 (stereo unspecified),34.6%
8,CC1=N[C@@]2(CC[C@@H]3CN(C(=O)NCc4ccccc4C)C[C@@H]32)C(=O)N1,28.7%
9,O=C(C1CC=CC1)N1C[C@@H]2CN(Cc3ccsc3)CCO[C@@H]2C1,53.2%
10,CCN(Cc1noc(CC(C)C)n1)Cc1ncccc1C(=O)O,35.9%
11,CC(C)c1cc(NC(=O)CN2CCC(N3CCNC3=O)CC2)on1,17.3%
12,CNS(=O)(=O)c1ccc(CNC(=O)N2CCOC(C)C2)cc1 (stereo unspecified),50%
13,CCn1nc2ccc(S(=O)(=O)N3CCSCC3)cn2c1=O,7.92%
14,CCCC(=O)N(C)CC(=O)Nc1ccc(Br)cn1,-9.37%
15,O=S(=O)(NCC1OCCc2cn(Cc3ccccn3)nc21)C1CC1 (stereo unspecified),10.7%
16,O=C1CCc2cc(S(=O)(=O)NC(=O)c3ccc4c(c3)OCO4)ccc2N1,39.4%
17,COc1cccc(-c2c[nH]c(C)n2)c1F,-114%
18,CCN1CCN(C(=O)NCCOc2ccc3c(c2)OCO3)CC1,2.63%

row,Compound,INHIBITION
1,COc1ccc(Cl)c(NCC(=O)NCC(=O)N2CCCC2)c1,24.1%
2,Cc1nc(CN2CCCC2Cn2cncn2)nc2ccccc12 (stereo unspecified),5.7%
3,CN(C)S(=O)(=O)CCCN1CCCC1c1noc(C2CC2)n1 (stereo unspecified),-15.5%
4,CCc1nnc2n1CCN(C(=O)c1ccc3c(c1)nnn3C)C2,-8.66%
5,O=C(NC[C@]1(O)CN(Cc2ccc(F)cc2)C[C@H]1O)c1ccccn1,18.9%
6,Cc1cccc(C)c1OC1CCN(Cc2ccn(C)c(=O)c2)CC1,58%
7,CCC1(O)CCCN(c2ncnc3c2c(C)nn3C)C1 (stereo unspecified),13.7%
8,CN(CC(=O)NCC1CCCCC1)S(=O)(=O)c1cccnc1,-7.93%
9,COc1cc2nc3n(c(=O)c2cc1OC)CCN(C(C)=O)CC3,21%
10,CCOCc1cnc2n1CCN(C(=O)c1ccccc1)C2C (stereo unspecified),57.5%
11,CC(Sc1nnnn1C1CCOCC1)C(=O)NC1CCCCC1 (stereo unspecified),3.47%
12,O=C(c1ccccn1)N1CCc2ncc(Cn3cccn3)n2CC1,-14.2%
13,Cc1cncc(C2CCCN(C(=O)c3cn(C)nc3C)C2)n1 (stereo unspecified),36.7%
14,O=C(N[C@@H]1CCC[C@@H](N2CCOCC2)[C@@H]1O)c1ncccn1,36.4%
15,c1ccc(Cc2noc(-c3ccc(NCC4CCCCO4)nc3)n2)cc1 (stereo unspecified),26%
16,CCOc1ccc(C(=O)CCC(=O)N(C)Cc2snnc2C)cc1C,29.7%
17,Fc1ccc(CN2CC[C@H]3O[C@@H](COCc4cccnc4)CC[C@H]32)cc1,39.2%
18,Cc1noc(C)c1CN1CCc2ncnc(-c3ccccc3)c2CC1,53%
